Calls of active or inactive are those of the source. Rule for the calls: active = hit-call score of the fitted dose curve at least 0.9, where 1 is the maximum; inactive = score below 0.9.

Broadly, the AC50 is the concentration giving half of the maximal activity seen.

Read-out in this assay: CD40, CD40 (gene 958)
The assay is described as follows: BSK_LPS_CD40: BioMAP Diversity Plus: LPS Assay for CD40 Biomarker Activity (AID 2283076). The following applies: primary human HUVEC with PBMC; actives raise or lower the signal. The method, then:
BSK_LPS is a cell-based, multiplexed-readout assay that uses umbilical vein endothelium and peripheral blood mononuclear cells, a human vascular primary cell co-culture, with measurements taken at 24 hours after chemical dosing in a 96-well plate.BSK_LPS_CD40 is an assay component measured in the BSK_LPS assay. It measures CD40 antibody related to regulation of gene expression using ELISA technology.Data from the assay component BSK_LPS_CD40 was analyzed into 1 assay endpoint. This assay endpoint, BSK_LPS_CD40, was analyzed with bidirectional fitting relative to DMSO as the negative control and baseline of activity. Using a type of binding reporter, gain or loss-of-signal activity can be used to understand changes in the signaling as they relate to the gene CD40. Furthermore, this assay endpoint can be referred to as a primary readout, because this assay has produced multiple assay endpoints where this one serves a signaling function. To generalize the intended target to other relatable targets, this assay endpoint is annotated to the cytokine intended target family, where the subfamily is inflammatory factor.
The levels of cell surface (or secreted, indicated by the prefix "s") biomarker endpoints were measured by ELISA. Overt cytotoxicity to cells in confluent adherent cultures (all systems other than the BT system) was assessed by measuring total protein levels using sulforhodamine B (SRB) staining in parallel cultures at the time of biomarker measurements, indicated as SRB endpoints. For proliferation assays for adherent cell types, individual cell types are cultured at sub-confluence and relative cell numbers quantified by SRB staining at time points optimized for each system (48 h: 3C and CASM3C systems; 72 h: BT and HDF3CGF systems; 96 h: SAg system). SRB was performed by staining cells with 0.1% SRB after fixation with 10% TCA and reading wells at 560 nm.Viability and proliferation of PBMC (T cells) was quantified by Alamar Blue reduction for the SAg and BT systems. For PBMC viability (referred to as PBMC Cytotoxicity within the assay endpoint names), cells were plated (75,000/well in a 96-well plate) and then chemical samples added for 1 h before addition of activators, SEB and TSST-1 (20 ng/mL final concentration each). Cells were incubated for 90 h. Then, Alamar Blue (20 uL/well) (Invitrogen, Cat DAL1100) was added for 6 h, and the plates were read with a fluorescence microplate reader at 546/580 nm (excitation/emission). For PBMC proliferation, cells were plated and activated as above but incubated for only 16 h prior to addition of Alamar Blue. Plates were read after 6 h.
For `C[C@]12C=CC(=O)C=C1CC[C@@H]1[C@@H]2C(=O)C[C@@]2(C)[C@H]1CC[C@]2(O)C(=O)CO`, the result was inactive.

Turning to `FC(F)(F)C(F)(F)C(F)(F)C(F)(F)C(F)(F)C(F)(F)CCI`, the result was inactive.

Consider `CCOc1ccc2c(c1)C(C)=CC(C)(C)N2`, for which the outcome was inactive.

As for `COc1cc(S(=O)(=O)O)c(C)cc1N=Nc1c(O)ccc2cc(S(=O)(=O)O)ccc12`, the outcome was inactive.

Consider `CCCCCCCCCCCCCO`, for which the AC50 is 37.8 µM (active).

With `O=C(OCCCCCOC(=O)c1ccccc1)c1ccccc1`, the result was inactive.

As to `CC(=O)OC/C=C(\C)CCC=C(C)C`, the result was inactive.

For `COC(=O)c1ccc(O)cc1`, the outcome was inactive.

`CC(C)(C)c1cc(O)c(C(C)(C)C)cc1O`: the outcome was inactive.

Consider `O=C(N[C@@H](Cc1ccccc1)[C@@H](O)C(=O)N1C[C@@H](O)[C@@H](O)C1)c1cc2cc(Cl)ccc2[nH]1`, for which the outcome was inactive.

On to `Clc1cc(Cl)c(Cl)cc1Cl`, for which the outcome was inactive.

Take `C1CCC(SSC2CCCCC2)CC1`: the result was inactive.

Regarding `CC(CO)OC(C)CO` (stereo not given) (tested in a mixture with another compound), the result was inactive.

`Cc1cccc(C)c1O`: the outcome was inactive.

In the case of `Cc1ccc(N(C)C)cc1`, the outcome was inactive.

Consider `Oc1ccc2ccccc2c1N=Nc1ccccc1`, for which the result was inactive.

In the case of `CCOC(=O)CCC(=O)OCC`, the result was inactive.

For `OC[C@@H](O)[C@@H](O)[C@H](O)[C@H](O)CO`, the outcome was inactive.

For the compound `CCCc1cc(=O)[nH]c(=S)[nH]1`, the outcome was inactive.

As for `CCCCCCCCCCC`, the outcome was inactive.

Turning to `CCCCCCOCCO`, the outcome was inactive.

With `Nc1nc(N)c2nc(CNc3ccc(C(=O)N[C@@H](CCC(=O)O)C(=O)O)cc3)cnc2n1`, the outcome was inactive.

On to `COCCOC[C@H](CC1(C(=O)NC2CCC(C(=O)O)CC2)CCCC1)C(=O)Oc1ccc2c(c1)CCC2` (stereo not given in full), for which the result was inactive.

Consider `CCCCN(CCCC)CCCC`, for which the outcome was inactive.

On to `Cc1ccc(C(C)C)c(O)c1`, for which the outcome was inactive.

Take `Cc1c(C(=O)O)c(O)cc2c1C(=O)c1c(O)c([C@@H]3O[C@H](CO)[C@@H](O)[C@H](O)[C@H]3O)c(O)c(O)c1C2=O`: the AC50 was 0.782 µM (active).

Regarding `CCCCOC(=O)CCCCCCCCC(=O)OCCCC`, the result was inactive.

As to `NC(=O)Cn1c(=O)cc(CCN2CCN(c3nccc4sccc34)CC2)c2ccc(F)cc21`, the result was inactive.

In the case of `CCCCCCCC=O`, the result was inactive.

Consider `CCOC(=O)C(C)(C)Oc1ccc(Cl)cc1`, for which the result was inactive.

Regarding `O=c1[nH]cc(F)c(=O)[nH]1`, the AC50 is 20.4 µM (active).

Regarding `Nc1ccc(S(=O)(=O)c2ccc(N)cc2)cc1`, the result was inactive.

`NCCO`: the outcome was inactive.

Regarding `COc1ccc(S(=O)(=O)N2C(=O)[C@@](c3ccccc3OC)(N3C[C@H](O)C[C@H]3C(=O)N(C)C)c3cc(Cl)ccc32)c(OC)c1`, the AC50 was 20 µM (active).

In the case of `C[Si]1(C)O[Si](C)(C)O[Si](C)(C)O[Si](C)(C)O1`, the outcome was inactive.

As to `Cc1cc(NC(=O)C(=O)O)cc(C)c1Oc1ccc(O)c2c1CCC2`, the result was inactive.

For the compound `CC(=O)Oc1ccccc1C(=O)O`, the result was inactive.

For `NCC1(Cc2noc(=O)[nH]2)CCCCC1`, the result was inactive.

In the case of `Cc1cc(=O)[nH]c(=S)[nH]1`, the outcome was inactive.

For the compound `CCCCCCCCCCCCCCCC`, the result was inactive.

Values taken from PubChem BioAssay (EPA / NIEHS).
